These results are taken from PubChem BioAssay (Tox21).

Results filed as inconclusive are left out. Calls of active or inactive are those of the source. Unless noted, the call rests on the fitted dose curve; in most records, active means well fitted curve in the direction sought with a large enough effect in the repeat runs; inconclusive means weak or mixed curves; inactive means no such curve, though single readings can be large; an effect the other way counts as inactive or inconclusive.

A short description of assay [1]: qHTS assay to identify small molecule antagonists of the thyroid receptor (TR) signaling pathway - cell viability counter screen (AID 743064). Further: nearly all actives have a fitted effect of over 50% in size. Further: potency means the concentration at half of the fitted maximal effect. In outline: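 GH3.TRE-Luc rat pituitary cells carrying a TRE-luciferase reporter were treated with compound plus 1 nM T3 (final) for 23.5 h at 37 °C. Viability was then read in the same wells by CellTiter-Fluor fluorescence after a further 30 min.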

The nature of assay [2]: qHTS assay to identify small molecule antagonists of the thyroid receptor (TR) signaling pathway (AID 743065). Further: nearly all actives have a fitted effect of over 55% in size. Further: potency means the concentration at half of the fitted maximal effect. The essentials:
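GH3.TRE-Luc rat pituitary cells (two TREs driving luciferase) were dosed with compound, then stimulated with 1 nM T3 (final) for 23.5 h at 37 C. ONE-Glo luminescence was the read-out, with CellTiter-Fluor fluorescence as the cytotoxicity counter-screen.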
Background: qHTS replaces the single test concentration by a dilution series.

Assay [3] relates to thyroid hormone receptor (rat, GH3 cells). Put plainly: qHTS assay to identify small molecule agonists of the thyroid receptor (TR) signaling pathway (AID 743066; calls by dose curve).
The target in assay [4] is Estrogen receptor (Homo sapiens) (UniProt P03372). Put plainly: qHTS assay to identify small molecule antagonists of the estrogen receptor alpha (ER-alpha) signaling pathway (AID 743069; active means well fitted curve in the direction sought with a large enough effect in the signal ratio in the repeat runs, not every such curve was filed as active; the % refers to the signal ratio). In outline: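 In this cell-based reporter format, GripTite HEK293 cells harbouring ER-alpha-UAS-bla were grown overnight with 2% charcoal-stripped FBS, dosed with DMSO-dissolved compounds, then challenged with 17beta-estradiol. After 18 hr at 37C, beta-lactamase activity was detected by FRET fluorescence.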

A short description of assay [5]: qHTS assay to identify small molecule antagonists of the estrogen receptor alpha (ER-alpha) signaling pathway - cell viability counter screen (AID 743074; calls by dose curve; further: nearly all actives have a fitted effect of over 45% in size).
Assay [6] deals with Estrogen receptor (Homo sapiens) (UniProt P03372). Nature of the assay: qHTS assay to identify small molecule agonists of the estrogen receptor alpha (ER-alpha) signaling pathway (AID 743075; calls by dose curve; further: potency means the concentration at half of the fitted maximal effect).
For assay [7] the target is unchanged. Nature of the assay: qHTS assay to identify small molecule agonists of the estrogen receptor alpha (ER-alpha) signaling pathway using the BG1 cell line (AID 743079). Further: nearly all actives have a fitted effect of over 20% in size. Further: potency means the concentration at half of the fitted maximal effect. To be noted: BG1Luc4E2 cells, ERE-luciferase agonist, 22 h; activation: at 70.3 µM (top of the series).
A short description of assay [8]: qHTS assay to identify small molecule antagonists of the estrogen receptor alpha (ER-alpha) signaling pathway using the BG1 cell line - cell viability counter screen (AID 743081).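 Further: compound given together with 17beta-estradiol as the ER stimulus; nearly all actives have a fitted effect of over 45% in size.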
Assay [9] deals with Aromatase (Homo sapiens) (UniProt P11511). Nature of the assay: qHTS assay to identify aromatase inhibitors (AID 743083). Further: nearly all actives have a fitted effect of over 55% in size.
Assay [10] can be described thus: qHTS assay to identify aromatase inhibitors - cell viability counter screen (AID 743084).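 Further: cells stimulated with testosterone during compound exposure; nearly all actives have a fitted effect of over 55% in size.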
Assay [11] concerns the target Aryl hydrocarbon receptor (Homo sapiens) (UniProt P35869). Put plainly: qHTS assay to identify small molecule that activate the aryl hydrocarbon receptor (AhR) signaling pathway (AID 743085). Further: nearly all actives have a fitted effect of over 15% in size. Further: potency means the concentration at half of the fitted maximal effect.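 On activation: HG2L7.5c1 human HepG2 liver cells with stably integrated DRE-driven firefly reporter.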 The essentials:
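HepG2 cells (HG2L7.5c1) stably carrying a firefly luciferase reporter driven by 20 dioxin responsive elements were exposed to compound for 24 h at 37C after a 5 h settling period; luminescence rise (ONE-Glo) indicated activation.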

Assay [12] in a line: qHTS assay to identify small molecule that activate the aryl hydrocarbon receptor (AhR) signaling pathway - cell viability counter screen (AID 743086).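 Further: HepG2 liver cells carrying the AhR DRE luciferase reporter; nearly all actives have a fitted effect of over 45% in size.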 In outline:
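HepG2-AhR-luc (HG2L7.5c1) cells, 4000/well, treated 24 h at 37 C with compound; viability measured as CellTiter-Fluor fluorescence after 30 min in the same wells as the luciferase read.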

For assay [13], the target named is Peroxisome proliferator-activated receptor gamma (Homo sapiens) (UniProt P37231). Nature of the assay: qHTS assay to identify small molecule agonists of the peroxisome proliferator-activated receptor gamma (PPARg) signaling pathway (AID 743094; active means well fitted activation curve with a large enough effect in the signal ratio in the repeat runs, not every such curve was filed as active; the % refers to the signal ratio). The essentials: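 Cells from the PPARg UAS-bla HEK293H line are plated and incubated 5 h at 37C. Compounds in DMSO are pinned in and left 17 h at 37C. LiveBLAzer B/G substrate is then added for 1 h at room temperature before fluorescence is measured.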

Assay [14] has the same target. Put plainly: qHTS assay to identify small molecule antagonists of the peroxisome proliferator-activated receptor gamma (PPARg) signaling pathway (AID 743191; calls by dose curve; further: nearly all actives have a fitted effect of over 30% in size). The essentials: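 GeneBLAzer PPARg UAS-bla HEK293H cells, 5 h post-plating, exposed to compounds 17 h at 37C. LiveBLAzer B/G FRET substrate added for 1 h at room temperature; beta-lactamase reporter read by fluorescence intensity.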

Assay [15] can be described thus: qHTS assay to identify small molecule antagonists of the peroxisome proliferator-activated receptor gamma (PPARg) signaling pathway - cell viability counter screen (AID 743194). Further: nearly all actives have a fitted effect of over 55% in size. The essentials:
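Cytotoxicity counter screen in PPARg-bla HEK293H cells, same wells as reporter assay. Compounds plus 50 nM rosiglitazone (final) for 17 h at 37 C, then viability read by CellTiter-Glo luminescence.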

Assay [16] in a line: qHTS assay for small molecule agonists of the antioxidant response element (ARE) signaling pathway (AID 743202; active means well fitted activation curve with a large enough effect in the signal ratio in the repeat runs, not every such curve was filed as active; the % refers to the signal ratio). In outline:
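HepG2 ARE-bla cells; 16 h treatment at 37 C; FRET-based beta-lactamase fluorescence read after 2 h substrate incubation at room temperature.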

Assay [17] in a line: qHTS assay for small molecule activators of the heat shock response signaling pathway - cell viability counter screen (AID 743209). Further: nearly all actives have a fitted effect of over 50% in size. In outline: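 Cytotoxicity counter screen run in parallel with the HSE beta-lactamase reporter, using the same wells. HeLa HSE-bla cells received compound for 5 h at 37 C; ATP-based CellTiter-Glo luminescence was measured after 30 min at room temperature.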

A short description of assay [18]: qHTS assay to identify small molecule antagonists of the estrogen receptor alpha (ER-alpha) signaling pathway using the BG1 cell line (AID 743080; calls by dose curve; further: nearly all actives have a fitted effect of over 25% in size). In outline:
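Antagonist mode: compounds in DMSO were pinned onto BG1-Luc-4E2 cells alongside 17beta-estradiol agonist, incubated 21.5 h, and ERE-driven luciferase measured with ONE-Glo. Cytotoxicity was multiplexed using CellTiter-Fluor fluorescence.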

A short description of assay [19]: qHTS assay for small molecule agonists of the antioxidant response element (ARE) signaling pathway - cell viability counter screen (AID 743203; calls by dose curve; further: nearly all actives have a fitted effect of over 55% in size). In outline: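 Cytotoxicity was tested in parallel with the ARE reporter screen. ARE-bla HepG2 cells were exposed to compounds for 16 hrs, and viability was taken from CellTiter-Glo luminescence.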
Assay [20] in a line: qHTS assay for small molecule activators of the heat shock response signaling pathway (AID 743210; active means well fitted activation curve with a large enough effect in the signal ratio in the repeat runs, with a control signal flat, not every such curve was filed as active; the % refers to the signal ratio;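 further: HeLa cells with beta-lactamase reporter driven by heat shock elements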). The essentials: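 Following overnight attachment, HSE-bla HeLa cells received test compounds for 5 h at 37 C; beta-lactamase activity was then detected via FRET substrate fluorescence.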

Estrogen receptor (Homo sapiens), sequence (P03372 whole entry, looked up): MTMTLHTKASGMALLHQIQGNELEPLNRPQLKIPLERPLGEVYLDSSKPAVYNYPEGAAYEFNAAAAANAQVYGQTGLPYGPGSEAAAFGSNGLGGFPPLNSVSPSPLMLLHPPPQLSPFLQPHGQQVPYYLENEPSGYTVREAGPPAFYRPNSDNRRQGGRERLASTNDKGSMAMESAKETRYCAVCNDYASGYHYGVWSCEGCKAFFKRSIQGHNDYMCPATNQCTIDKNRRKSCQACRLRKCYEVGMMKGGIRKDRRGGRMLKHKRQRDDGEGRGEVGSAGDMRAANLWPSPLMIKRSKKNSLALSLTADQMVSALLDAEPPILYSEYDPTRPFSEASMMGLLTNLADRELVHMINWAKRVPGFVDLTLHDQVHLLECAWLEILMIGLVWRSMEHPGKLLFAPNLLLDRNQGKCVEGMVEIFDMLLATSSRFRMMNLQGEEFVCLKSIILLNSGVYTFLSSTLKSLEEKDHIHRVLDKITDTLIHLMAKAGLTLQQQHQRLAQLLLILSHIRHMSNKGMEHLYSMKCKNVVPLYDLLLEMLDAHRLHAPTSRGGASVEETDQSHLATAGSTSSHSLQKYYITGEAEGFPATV
Aromatase (Homo sapiens), sequence (P11511 whole entry, looked up): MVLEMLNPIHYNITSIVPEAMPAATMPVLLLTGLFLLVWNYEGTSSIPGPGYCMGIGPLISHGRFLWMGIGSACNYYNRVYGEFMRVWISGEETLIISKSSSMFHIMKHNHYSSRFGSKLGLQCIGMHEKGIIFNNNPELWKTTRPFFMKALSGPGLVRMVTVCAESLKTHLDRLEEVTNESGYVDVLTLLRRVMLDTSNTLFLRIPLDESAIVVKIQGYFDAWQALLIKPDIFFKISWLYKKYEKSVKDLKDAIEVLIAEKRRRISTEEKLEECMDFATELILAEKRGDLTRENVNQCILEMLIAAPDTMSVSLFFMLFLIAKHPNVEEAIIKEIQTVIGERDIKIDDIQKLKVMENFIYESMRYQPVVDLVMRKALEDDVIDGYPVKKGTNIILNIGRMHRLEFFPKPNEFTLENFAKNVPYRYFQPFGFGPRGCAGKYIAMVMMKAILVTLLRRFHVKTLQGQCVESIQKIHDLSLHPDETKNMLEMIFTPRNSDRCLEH
Aryl hydrocarbon receptor (Homo sapiens), sequence (P35869 whole entry, looked up): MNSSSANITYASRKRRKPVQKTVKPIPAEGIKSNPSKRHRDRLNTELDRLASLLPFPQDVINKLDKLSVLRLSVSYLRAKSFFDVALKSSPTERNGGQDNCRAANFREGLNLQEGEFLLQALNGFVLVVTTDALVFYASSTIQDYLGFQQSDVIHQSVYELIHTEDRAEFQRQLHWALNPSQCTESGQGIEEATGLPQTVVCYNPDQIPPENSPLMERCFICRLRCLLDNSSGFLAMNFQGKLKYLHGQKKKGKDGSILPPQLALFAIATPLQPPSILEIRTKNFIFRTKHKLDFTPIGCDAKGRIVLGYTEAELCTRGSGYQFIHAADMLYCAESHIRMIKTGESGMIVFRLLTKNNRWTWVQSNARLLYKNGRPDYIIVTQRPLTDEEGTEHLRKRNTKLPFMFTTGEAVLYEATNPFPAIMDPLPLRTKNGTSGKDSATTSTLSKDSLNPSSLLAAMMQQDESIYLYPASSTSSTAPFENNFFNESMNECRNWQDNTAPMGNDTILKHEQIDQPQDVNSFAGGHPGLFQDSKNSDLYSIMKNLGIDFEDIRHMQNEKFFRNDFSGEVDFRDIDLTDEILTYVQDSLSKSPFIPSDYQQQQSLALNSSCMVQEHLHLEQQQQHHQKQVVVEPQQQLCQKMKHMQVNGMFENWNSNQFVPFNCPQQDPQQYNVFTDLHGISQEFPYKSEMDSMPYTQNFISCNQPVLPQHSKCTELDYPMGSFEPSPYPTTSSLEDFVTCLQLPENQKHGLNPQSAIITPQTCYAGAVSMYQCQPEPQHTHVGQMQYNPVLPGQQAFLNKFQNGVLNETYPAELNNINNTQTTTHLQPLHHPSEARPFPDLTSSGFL
Peroxisome proliferator-activated receptor gamma (Homo sapiens), sequence (P37231 whole entry, looked up): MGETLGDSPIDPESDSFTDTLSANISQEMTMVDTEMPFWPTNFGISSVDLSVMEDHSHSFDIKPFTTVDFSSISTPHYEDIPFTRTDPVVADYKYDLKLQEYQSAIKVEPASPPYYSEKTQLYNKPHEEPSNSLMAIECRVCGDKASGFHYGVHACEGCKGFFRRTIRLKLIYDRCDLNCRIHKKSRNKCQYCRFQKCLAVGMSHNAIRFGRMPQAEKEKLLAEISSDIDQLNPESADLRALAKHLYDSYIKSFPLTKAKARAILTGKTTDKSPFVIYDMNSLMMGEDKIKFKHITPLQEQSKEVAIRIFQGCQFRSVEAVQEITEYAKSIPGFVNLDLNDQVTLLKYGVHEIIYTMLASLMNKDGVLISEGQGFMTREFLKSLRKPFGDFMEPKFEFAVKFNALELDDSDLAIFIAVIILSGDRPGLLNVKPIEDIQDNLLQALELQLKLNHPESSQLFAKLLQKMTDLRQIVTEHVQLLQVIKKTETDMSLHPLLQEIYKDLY

For `O=c1[nH]ncc2ccccc12`, the Potency result in assay [1], in assay [2], in [4], in assay [5], in assay [6] and in assay [7] was “inactive” throughout. In addition, the Potency entry in [8], in assay [9], in assay [10], in [11], in assay [12] and in assay [13] was “inactive” throughout. Also, the Potency entry in assay [14], in [15], in assay [16] and in assay [17] was “inactive” throughout. Moreover, the result in [3] was inactive.
On to `O[C@@H]1CO[C@H]2[C@@H]1OC[C@@H]2O`, for which the Potency result in [1], in assay [2], in assay [4], in assay [5], in assay [6] and in assay [7] was “inactive” in each case. The Potency result in [18], in [8], in [9], in assay [10], in assay [11] and in [12] was “inactive” in each case. Besides, the Potency result in assay [13], in assay [14], in [15], in assay [16], in assay [19] and in assay [17] was “inactive” throughout. For the same compound, the Potency entry in assay [20] is “inactive”. For the same compound, the compound was called inactive in assay [3].
For `C1C[C@@H]2[C@H]3CC[C@H](C3)[C@@H]2C1`, the Potency entry in assay [1], in assay [2], in assay [4], in [5], in [6] and in [7] was “inactive” in each case. Moreover, the Potency entry in assay [8], in [9], in assay [10], in assay [11], in assay [12] and in assay [13] was “inactive” throughout. In addition, the Potency result in assay [14], in assay [15], in assay [16], in [19], in assay [17] and in [20] was “inactive” throughout. Also, the call in assay [3] was inactive.
As to `Cc1ccccc1N=C(N)Nc1ccccc1C`, the Potency result in [1], in assay [2], in assay [4], in assay [5], in assay [6] and in assay [7] was “inactive” throughout. Moreover, the Potency entry in [18], in assay [9], in assay [10], in [11], in assay [12] and in assay [13] was “inactive” throughout. In addition, the Potency result in assay [14], in assay [15], in assay [16], in assay [19], in assay [17] and in assay [20] was “inactive” in each case. Moreover, the compound was called inactive in [3].
`C(=C\c1ccccc1)/c1ccccc1`: the Potency result in [1], in [2], in assay [4], in assay [5], in assay [6] and in assay [8] was “inactive” throughout. The Potency entry in assay [9], in assay [10], in [12], in assay [13], in assay [14] and in assay [19] was “inactive” in each case. In addition, the Potency entry in [17] and in [20] was “inactive” in each case. Also, the call in assay [3] was inactive. In addition, the Potency was 60.6 µM (active) in assay [7] and 76.3 µM (active) in assay [11].
Regarding `CCC=CC#N`, the Potency result in assay [1], in [2], in assay [4], in assay [5], in [6] and in [7] was “inactive” in each case. The Potency entry in [18], in assay [8], in assay [9], in assay [10], in assay [12] and in assay [13] was “inactive” throughout. Moreover, the Potency entry in assay [15], in assay [16], in [17] and in assay [20] was “inactive” in each case. Also, the outcome in [3] was inactive.
For `CCOc1ccccc1O[C@H](c1ccccc1)[C@H]1CNCCO1`, the figures for the Potency in [1] and in [2] were 16.8 µM (active) and 26.6 µM (active), respectively. Further, in assay [3], the compound was classed as inactive. Also, the Potency entry in assay [4], in assay [5], in [6], in [7], in assay [18] and in [8] was “inactive” in each case. Besides, the Potency entry in [9], in assay [10], in assay [11], in assay [13], in assay [15] and in assay [19] was “inactive” in each case. The Potency result in [17] and in assay [20] was “inactive” in each case.
For the compound `O=c1[nH]c2ccc(Cl)cc2o1`, the Potency result in [1], in [2], in assay [4], in [5], in [6] and in assay [7] was “inactive” in each case. The Potency entry in [18], in [8], in assay [9], in assay [10], in assay [11] and in [12] was “inactive” each time. For the same compound, the Potency entry in [15], in assay [19], in assay [17] and in assay [20] was “inactive” each time. For the same compound, the result in assay [3] was inactive.
Turning to `Cc1ccc(CO)cc1`, the Potency entry in assay [1], in assay [2], in [4], in assay [5], in assay [6] and in assay [7] was “inactive” each time. In addition, the Potency entry in assay [18], in assay [8], in [9], in assay [10], in assay [11] and in assay [12] was “inactive” in each case. The Potency entry in assay [13], in assay [14], in assay [15], in assay [17] and in assay [20] was “inactive” throughout. In assay [3], the compound was called inactive.
As to `Cc1ccc(C(C)(C)O)cc1`, the Potency result in [1], in assay [2], in [4], in assay [5], in assay [6] and in assay [7] was “inactive” each time. For the same compound, the Potency entry in assay [18], in [8], in assay [9], in assay [10], in [11] and in assay [12] was “inactive” throughout. Also, the Potency result in [13], in assay [14], in [15], in assay [16], in [19] and in [17] was “inactive” each time. In addition, the Potency result in assay [20] was “inactive”. For the same compound, the outcome in [3] was inactive.
Take `Cc1cc(C)c(N)cc1C`: the Potency entry in assay [1], in assay [2], in assay [4], in assay [5], in assay [6] and in [7] was “inactive” each time. The Potency entry in [18], in [8], in assay [10], in [12], in assay [13] and in assay [15] was “inactive” each time. Moreover, the Potency result in assay [16], in assay [17] and in assay [20] was “inactive” in each case. The result in assay [3] was inactive.
Take `CCC(C)(C)OC`: the Potency entry in assay [1], in assay [2], in assay [4], in [5], in [8] and in assay [9] was “inactive” in each case. Further, the Potency result in assay [10], in [11], in assay [12], in [13], in assay [14] and in assay [15] was “inactive” throughout. Moreover, the Potency entry in assay [16], in [19], in assay [17] and in assay [20] was “inactive” each time. Also, in assay [3], the compound was called inactive. Further, the figures for the Potency in [6] and in assay [7] were 54.7 µM [activator] (active) and 68.2 µM (active), respectively.
`COC(=O)CCS`: the Potency result in assay [1], in [2], in [4], in assay [5], in [6] and in [7] was “inactive” throughout. Further, the Potency result in assay [18], in assay [8], in [9], in assay [10], in assay [11] and in [12] was “inactive” in each case. The Potency entry in assay [14], in assay [15], in [16], in [19], in assay [17] and in [20] was “inactive” in each case. For the same compound, the outcome in assay [3] was inactive.
As for `CC1(C)S[C@@H]2[C@H](NC(=O)C(c3ccccc3)S(=O)(=O)O)C(=O)N2[C@H]1C(=O)O` (some centres not stated), the Potency entry in assay [1], in assay [2], in [4], in [5], in assay [6] and in [7] was “inactive” each time. The Potency result in assay [18], in assay [9], in assay [10], in assay [11], in [12] and in [13] was “inactive” throughout. Moreover, the Potency result in assay [14], in assay [15], in assay [17] and in [20] was “inactive” in each case. Moreover, the compound was called inactive in assay [3].
